Test results published in the supplement of paper PMC6555819.

Tested on: LXRa homodimer (NR concentration 270 nM)
Experiment: PBM binding z-score (relative to random genomic background probes); higher = stronger binding; sequences stand for … in GC…GCGATTGACAGCGTAGAATGAAGG
Procedure, shortened: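 Ligand-free nuclear receptor dimers were applied to custom Agilent 4×180K protein-binding microarrays whose double-stranded probes carried direct-repeat seeds, single-nucleotide variants, half-site ablations and random human genomic background sequences in 34-nt variable regions. Incubation lasted 1 h. Binding z-scores were computed against the random background probes from regression-normalized fluorescence.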

With CGTCCAAGGTCATAGGAGATCAGTGAAGACAGAT as the sequence, how does the PBM binding z-score read?
The PBM binding z-score was 1.32.

How did the PBM binding z-score turn out when CCTTACGGGTCAAGGCTATAGCACGGGTGGTACG was run?
The PBM binding z-score was -0.261.

CGAACGAGGGCATGAGTTGATAGCAAATGCCGAT was tested. Which PBM binding z-score did it give?
The PBM binding z-score was -0.654.

With CCAGACAGGTGAGAAGGTAACTCCGCCTCGATTA as the sequence, how does the PBM binding z-score read?
Its PBM binding z-score is 0.189.

TCTACTAGTTGATTAGGGCAACCGAAACAGCGGA was tested. Which PBM binding z-score did it give?
Its PBM binding z-score is -0.422.

For GAGACAGGGTCAAGGCCAGAGTACGCGTATTGAT, which PBM binding z-score is on record?
Its PBM binding z-score is -0.408.

TCTAGTTGGTCACGGAGGTCACTCACGACGGGTA was tested. Which PBM binding z-score did it give?
The PBM binding z-score was 1.91.

For CTCGAAAGGTCGGTTGAGGTGTGTATACGGATAA, which PBM binding z-score is on record?
Its PBM binding z-score is -0.285.

CCTACTGGGCCATTCAGAGTTCATTGATCATATG was tested. Which PBM binding z-score did it give?
Its PBM binding z-score is 6.11.

With CAGCCTAGGTTAGGGCCAGTATAGGAGGAACGTT as the sequence, how does the PBM binding z-score read?
The PBM binding z-score was -0.564.

For GCGACTGGGGCCAAGCAGGTTACCATAAGGTTGG, which PBM binding z-score is on record?
Its PBM binding z-score is -0.686.

For CGAACGAGGGCATGAGTTGATGGCAAATGCCGAT, which PBM binding z-score is on record?
Its PBM binding z-score is -0.503.

How did the PBM binding z-score turn out when GGAACGATGGCAAGTTGATAGCAGAGTTTGATGG was run?
Its PBM binding z-score is -0.63.

CGTCCAAGGTCAAAGGTCAGTCAAGAGATGACGG was tested. Which PBM binding z-score did it give?
The PBM binding z-score was 3.05.

Which PBM binding z-score does the source give for CGTCCAAGGTCAAAGGTCAGTGCAGAGATGACGG here?
The PBM binding z-score was 3.67.

CCTTCTGGGCCAAAGGTCATTGATTCCAATGCTC was tested. Which PBM binding z-score did it give?
The PBM binding z-score was 4.15.

Which PBM binding z-score does the source give for TTTTGTAGATCAAGCAGGTTAAGAAAGCCTGAGT here?
The PBM binding z-score was 0.00472.

With AAGACAGGGTCATCGTAGGCCAGAGTACGCACAG as the sequence, how does the PBM binding z-score read?
The PBM binding z-score was 0.0665.

With GCTAGCAGGCCATTTAGGTCACTCAATGACGGGC as the sequence, how does the PBM binding z-score read?
The PBM binding z-score was -0.241.

Which PBM binding z-score does the source give for AATACAGGGTCACTAGGCCAGAGTTGGTACGAAT here?
The PBM binding z-score was 0.807.

Which PBM binding z-score does the source give for TCATATAGGTAATACAGGTGAAAGTGGGCATCTA here?
The PBM binding z-score was 0.56.

Which PBM binding z-score does the source give for CGAACTAGGTCTAGGACAGTGAATCTCCGCACGC here?
The PBM binding z-score was -0.429.
